# Bioassay records (PubChem)
# Dicer processing – inhibitors of human Dicer processing of pre-microRNA; z-score at 25 µM; 6% of 47,000 active; Q9UPY3; AID 1347074; cat-ELCCA pre-miR-21 Dicer processing, chemiluminescence; stronger effect = higher value; in the data active means z-score above about 3, passing the limit was not always enough;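 further: plate controls were vehicle for no effect and no enzyme for full effect; higher signal means more uncleaved substrate so more Dicer inhibition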
# Active calls of the source: *. Shown is part of a subset that was picked to be rich in hits.
SMILES,Dicer processing
Cc1cccc(NC(=O)/C=C/C(=O)O)c1,-0.11
Cc1ccc(S(=O)(=O)N2CCN(S(=O)(=O)c3ccc4ccccc4c3)CC2)cc1,3.4*
Cc1cc(C)c(NC(=O)CSCc2cnc(C)c(O)c2CO)c(C)c1,-0.32
CCOC(=O)c1sc2sc(C(=O)OCC)c(-c3ccco3)c2c1N,-2.1
CSc1nnc2c(n1)OC(c1ccc(OCC(=O)O)cc1)Nc1ccccc1-2 (configuration not stated),0.76
CCOC(=O)c1cc(C)nc(Sc2ccccc2Cl)n1,-1.8
CC12N=NCC1C(=O)N(c1ccccc1Cl)C2=O (configuration not stated),0.47
c1csc(CNc2nc3ccccc3n2CCN2CCOCC2)c1,2.2
O=C(O)c1ccc2nc(-c3cccc(-c4nc5ccc(C(=O)O)cc5[nH]4)c3)[nH]c2c1,-0.63
CCOc1cc(S(=O)(=O)n2ccnc2C(C)C)ccc1Br,0.68
CCCOc1ccc(C2c3c(oc4ccccc4c3=O)C(=O)N2c2nnc(C)s2)cc1OCC (configuration not stated),-0.5
O=S(=O)(NNc1nccc(-c2cccnc2)n1)c1cccc(C(F)(F)F)c1,0.09
CC1CN(c2ncnc3sc4c(c23)CCCC4)CC(C)O1 (configuration not stated),0.64
CC1=N/C(=C/c2ccc(C)c(C)c2)C(=O)O1,-0.91
COC(=O)c1sc(N2C(=O)C(O)=C(C(=O)c3cccs3)C2c2ccc(F)cc2)nc1C (configuration not stated),1.4
Cc1cc(S(=O)(=O)n2ccc(-c3cc(Cl)sc3Cl)n2)cc(C)c1F,1.2
CN(C)c1ccc(-c2nnc(-c3ccccc3)o2)cc1,4.2*
CC1CN(C(=O)C2c3ccccc3Oc3ccccc32)CC(C)O1 (configuration not stated),2
COCCNC(=O)c1nn2c(C(F)(F)F)c3c(nc2c1Cl)-c1ccccc1CC3,4.7*
COc1cccc(Nc2ncnc3cc(-c4ccccc4)sc23)c1,1.8
Cc1cccc(CN2CCN(Cc3c[nH]c4ccccc34)CC2)c1,1.7
S=c1[nH]nc(Cc2ccccc2)n1-c1ccccc1,-0.51
Cc1ccc(/C=C/c2nn3c(-c4ccco4)nnc3s2)cc1,3.2*
CC1=CC(C)(C)N(C(=O)CSc2nncn2C)c2ccccc21,0.89
O=C(CSc1ncn[nH]1)N1CCc2ccccc21,0.69
SMILES,Dicer processing
COc1cccc(C2NC(=O)c3c(sc4c3CCN(C)C4)N2)c1O (configuration not stated),-0.54
Cc1ccc(Cn2nc3n(c2=O)-c2ccccc2OC3)cc1,-1.6
CCc1nc2nc(CSc3ccc(C)cc3)cc(=O)n2[nH]1,1.3
Oc1cccnc1NC(c1ccc(Cl)cc1)c1ccc2cccnc2c1O (configuration not stated),3.6*
Cc1ccc(-c2nc(C)cc(OS(=O)(=O)c3ccc(C)cc3)n2)cc1,-0.54
CSc1nnc(Nc2ccccc2)n1-c1ccccc1,1.4
O=C1CC(/C=C/c2ccccc2)Cc2nc(N3CCN(Cc4ccc5c(c4)OCO5)CC3)ncc21 (configuration not stated),4.6*
Nc1ccc(-c2nc3cc(N)ccc3o2)cc1,-0.37
O=[N+]([O-])c1c(Nc2ccc(Cl)cc2)ncnc1Nc1ccc(Cl)cc1,3.5*
COCCN1C(=O)c2oc3cc(C)c(C)cc3c(=O)c2C1c1ccc(SC)cc1 (configuration not stated),-0.06
Cc1ccc2ccc(C(Nc3ccccn3)c3ccc(N(C)C)cc3)c(O)c2n1 (configuration not stated),4.4*
COc1ccc(OCCC(=O)NN)cc1,3.3*
COCCCNC1=C(C#N)C(=O)NC(c2ccc(O)c(OC)c2)S1 (configuration not stated),1.3
COc1ccc(-c2nc3cc(N)ccc3o2)cc1OC,2.5
CCc1n(CC)c2ccccc2[n+]1CC(O)COc1ccc(F)cc1 (configuration not stated),5*
CCN(CC)CC#CC(O)(c1ccccc1)c1ccccc1,0.86
Cc1cc2nc(Nc3nc4ccccc4c(=O)[nH]3)nc(C)c2cc1C,-1.1
Nc1cc(C(F)(F)F)ccc1Oc1ccc(Cl)cc1Cl,-1.9
COc1ccc(OCC(=O)Nc2ncn[nH]2)cc1,0.28
CCOc1cc(C(Nc2ccccn2)c2ccc3cccnc3c2O)ccc1O (configuration not stated),11
CCOc1cc(C2c3c(oc4ccc(F)cc4c3=O)C(=O)N2Cc2ccc(C)cc2)ccc1O (configuration not stated),1.7
CN(/N=C/Cc1nnnn1-c1ccc(Cl)cc1)c1ccccc1,-1.1
Cn1c(-c2ccc(Cl)cc2)cnc1NCc1ccc(F)cc1,2.6
C[C@H]1O[C@@H](n2cc(F)c(=O)[nH]c2=O)[C@H](O)[C@@H]1O,3.1*
O=C(/C=C/C(=O)Oc1ccc(Cl)cc1Cl)Oc1ccc(Cl)cc1Cl,3.7*
SMILES,Dicer processing
COc1ccc(-c2c(N)n(-c3ccccc3)c(=O)c3cc([N+](=O)[O-])ccc23)cc1OC,3.4*
C=CCSC1=C(C#N)C(c2ccccc2C)C(C(=O)OC)C(=O)N1 (configuration not stated),1
CNNC(=S)Nc1cccc(Cl)c1C,2.8
Cc1ccc(C(=O)NNc2ncnc3cc(-c4ccc(C(C)(C)C)cc4)sc23)cc1,6.2*
CSc1nnc(Sc2c([N+](=O)[O-])nc(C)n2Cc2ccccc2)s1,-0.12
O=C1CC(c2ccc(Cl)cc2)CC2=C1C(c1cccnc1)n1c(nc3ccccc31)N2 (configuration not stated),-0.56
COc1ccc2c(c1)c(=O)oc1cc3occ(-c4ccc(F)cc4)c3cc12,1.5
COc1cc(C2C(C(=O)OCC3CCCO3)=C(C)NC3=C2C(=O)CC(c2cccs2)C3)ccc1O (configuration not stated),1.9
C(=C\c1ccccc1)/CN1CCN(C/C=C/c2ccccc2)CC1,-1.6
COc1cc(C2C(C(=O)OC3CCCCC3)=C(C)NC3=C2C(=O)CC(C)(C)C3)ccc1O (configuration not stated),0.6
Cc1ccc(NNC(=O)c2ccc(F)cc2F)cc1Cl,-5.7
Cc1ccnc(NC(=O)c2ccc(Cl)cc2[N+](=O)[O-])c1,-0.03
CC1(C)Cc2c(sc(NC(=O)CN3C(=O)C4CC=C(Cl)CC4C3=O)c2C#N)CO1 (configuration not stated),4.8*
Cc1cccc(N2C(=O)CSC2=S)c1,0.8
CC(=O)c1cc2cc(Cl)cc(Cl)c2oc1=O,-0.41
Clc1nc(NCc2ccco2)nc(N2CCC(Cc3ccccc3)CC2)n1,1.4
COc1cc(/C=N/NC(=S)NC2CC3C=CC2C3)ccc1C (configuration not stated),2.5
Cc1cc(C)nc(SCC(=O)c2ccc(O)cc2O)n1,0.35
O=C(O)CCCC(=O)Nc1ccn(-c2ccccc2)n1,0.09
COC(=O)c1cc(Cl)cc(Cl)c1,-0.99
COC(=O)c1cc(/C=C(\C#N)S(=O)(=O)c2ccccc2)cn1C,-1
COc1ccc(NC(=O)Nc2c(SC)nsc2SC)cc1,4*
CCOC(=O)CO/N=C/c1c(Cl)cccc1Cl,0.66
Cc1cc(C)n(C(=O)CSc2nc(-c3ccccc3)cc(C(F)(F)F)c2C#N)n1,1.4
COC(=O)c1sc(N2C(=O)c3oc4ccccc4c(=O)c3C2c2ccc(C)cc2)nc1C (configuration not stated),-0.77
SMILES,Dicer processing
COc1c(C(=O)O)sc(C(=O)O)c1OC,-0.56
CCOc1ccc(C2C(C(=O)OCCSCC)=C(C)NC3=C2C(=O)CCC3)cc1 (configuration not stated),0.51
CCc1cccc(CC)c1NC(=O)C(Cl)Cl,-0.22
COc1ccc(Oc2c(C)oc3cc(OC(=O)N4CCOCC4)ccc3c2=O)cc1,0.19
COc1ccc2c(c1)c(=O)oc1c(C)c(OCC(=O)OC(C)C)ccc12,0.76
CSc1nccc(-c2ccc(Cl)cc2)n1,0.31
Cc1ccc(S(=O)(=O)Nc2nc3cc(C)c(C)cc3s2)cc1,-1.5
O=C(N/N=C/c1c(F)cccc1Cl)c1cccn1-c1ccc(F)cc1,0.34
